Several values for one entry are separate records, joined by “and”; a condition that tells them apart may be missing. Equal values may be shown once. Inconclusive results are not listed. The source holds several records for some structures; these can differ, active in one and inactive in another. Activity calls are given as the source filed them. Calls come from the whole dose curve; as a rule, active = well fitted curve in the direction sought with a large enough effect; inconclusive = small, poorly fitted or top-dose-only effect, or another doubt; inactive = no such curve, though single readings can be large; an effect the other way counts as inactive or inconclusive.

Experimental findings from PubChem BioAssay (NCATS) are described below.

Test [1] is described as follows: Viability qHTS for spleen associated tyrosine kinase inhibitor (SYKi) naive MV4-11 cells (AID 1963823). Note: nearly all actives have a fitted effect of over 40% in size. In short, it runs like this:
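CellTiter-Glo luminescence, 10 min room-temperature incubation, gave viability. Cells: naive MV4-11 (500/well), treated 72 hr at 37 C, 5% CO2.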
For orientation: In qHTS, concentration-response curves come from the screen itself.

Test [2] in a line: Viability qHTS for spleen associated tyrosine kinase inhibitor (SYKi) drug resistant MV4-11 cells (AID 1963824). Note: nearly all actives have a fitted effect of over 35% in size. In short, it runs like this:
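SYK inhibitor-resistant MV4-11 AML cells, 500 per well, added to predispensed compounds and incubated 72 hr at 37 C, 5% CO2. Viability measured by CellTiter-Glo luminescence after 10 min at room temperature.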

Test [3] can be described thus: Cellular viability qHTS for adrenocortical cancer (ACC) cell line SW-13 (AID 1963989).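 For activity (max response): cells grown in serum-free medium with ITS supplement; % is set by controls: 0 for no effect and ±100 for the full control effect.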 Note: nearly all actives have a fitted effect of over 65% in size. The settings on record: SW-13 ACC cells viability, CellTiter-Glo, 48 h; activity (max response): stronger effect = lower value. In short, it runs like this:
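IC50 and maximal-response values come from four-parameter logistic fits of titration data. SW-13 cells in serum-free medium received compounds (up to 46 uM final) for 48 h before CellTiter-Glo luminescence.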

The nature of test [4]: Cellular viability qHTS for adrenocortical cancer (ACC) cell line NCI-H295R (AID 1963990).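 For activity change, negative = viability loss: 0% = DMSO only wells and -100% = full killing with cytotoxic reference compound.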 Note: nearly all actives have a fitted effect of over 60% in size. In short, it runs like this: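 Adrenocortical carcinoma cells, suspended at 300 000 cells/mL in serum-free DMEM plus ITS, rested overnight before pin transfer of compound. After two days' incubation, ATP-dependent luminescence was recorded and curve-fitted.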
Potency is the fitted concentration of half-maximal effect.

In the case of `CN(C)CCCOc1nn(Cc2ccccc2)c2ccccc12`, in test [1], the Potency entry is “inactive”. The Potency result was “inactive and 13 µM (active)” in test [2]; 11.6 µM (active) in test [3]; 14.6 µM (active) in test [4].

On to `Clc1ccc(-c2nc3sccn3c2/C=N/OCc2ccc(Cl)c(Cl)c2)cc1`, for which the Potency entry in test [1], in test [2] and in test [4] was “inactive” throughout. Also, the activity (max response) in test [3] was 3.29% (inactive).

Take `COc1c(Nc2ncc(Cl)c(N[C@H]3[C@H](C(N)=O)[C@@H]4C=C[C@@H]3C4)n2)ccc2c1CCC(N1CCOCC1)CC2` (stereo partly specified): the Potency is 0.13 µM (active) in test [1], 0.366 µM (active) in test [2], 15.8 µM (active) in test [3] and 7.94 µM (active) in test [4].

In the case of `C=C[C@H]1CN2CC[C@H]1C[C@@H]2[C@@H](O)c1ccnc2ccc(OC)cc12`, the Potency entry in test [1], in test [2] and in test [4] was “inactive” in each case. For the same compound, in test [3], the activity (max response) was 6.85% (inactive).

Turning to `O=c1c(-c2ccc(O)cc2)coc2c([C@@H]3O[C@H](CO)[C@@H](O)[C@H](O)[C@H]3O)c(O)ccc12`, the Potency result in test [1], in test [2] and in test [4] was “inactive” each time. Further, in test [3], the activity (max response) is 3.16% (inactive).

On to `CC(C)=CCC[C@](C)(O[C@@H]1O[C@H](CO[C@@H]2O[C@H](CO)[C@@H](O)[C@H](O)[C@H]2O)[C@@H](O)[C@H](O)[C@H]1O)[C@H]1CC[C@]2(C)[C@@H]1[C@H](O)C[C@@H]1[C@@]3(C)CC[C@H](O[C@@H]4O[C@H](CO)[C@@H](O)[C@H](O)[C@H]4O[C@@H]4O[C@H](CO)[C@@H](O)[C@H](O)[C@H]4O)C(C)(C)[C@@H]3CC[C@]12C`, for which the Potency entry in test [1], in test [2] and in test [4] was “inactive” in each case. For the same compound, the activity (max response) in test [3] is -6.63% (inactive).

On to `Oc1ccccc1`, for which the Potency entry in test [1], in test [2] and in test [4] was “inactive” throughout. The activity (max response) in test [3] was 8.68% (inactive).

For `CCOCCOC(=O)/C=C/c1ccc(OC)cc1`, the Potency entry in test [1], in test [2] and in test [4] was “inactive” each time. In addition, in test [3], the activity (max response) was -3.52% (inactive).

Take `CN[C@H]1CC[C@@H](c2ccc(Cl)c(Cl)c2)c2ccccc21`: the Potency was 6.61 µM (active) in test [1]; 7.42 µM (active) in test [2]; 20.6 µM (active) and 28.2 µM (active) in test [3]; 4.61 µM (active) and 8.91 µM (active) in test [4].

In the case of `C[C@H](NC(=O)CCC(F)(F)F)C(=O)N[C@@H]1C(=O)N(CCO)c2ncccc2-c2ccccc21`, the Potency entry in test [1], in test [2] and in test [4] was “inactive” in each case. Also, in test [3], the activity (max response) is -28.7% (inactive).

`CNC1(C)C2CCC(C2)C1(C)C` (stereo unspecified): the Potency entry in test [1], in test [2] and in test [4] was “inactive” throughout. Further, the activity (max response) in test [3] was -10.9% (inactive).

Consider `CCC[C@H](N[C@H]1CCc2cc(F)cc(F)c2C1)C(=O)Nc1cn(C(C)(C)CNCC(C)(C)C)cn1`, for which the Potency was 8.33 µM (active) in test [1]; 9.2 µM (active) and 6.61 µM (active) in test [2]; 14.1 µM (active) in test [3]; 25.1 µM (active) in test [4].

Consider `CC(C)(O)CS(=O)(=O)Nc1ccc2c(c1)CCN(C(=O)COc1cccnc1)C2`, for which the Potency in test [1] is 0.0209 µM (active); in test [2], 0.0295 µM (active); in test [3], 0.282 µM (active); in test [4], 0.112 µM (active).

In the case of `C[C@H]1CNC(=O)c2cnn3ccc(nc23)N[C@H](C)c2cc(F)ccc2O1`, the Potency in test [1] is 0.525 µM (active); in test [2] it was 0.934 µM (active); in test [3], 8.91 µM (active); in test [4], 8.91 µM (active).

As for `CC(C)C[C@H](NC(=O)[C@H](Cc1ccccc1)NC(=O)OCc1ccccc1)C(=O)C=O`, the Potency was 23.5 µM (active) in test [1] and 20.9 µM (active) in test [2]. In test [3], the activity (max response) was -18.6% (inactive). Further, the Potency result in test [4] was “inactive”.

Take `C[C@]12CCC(=O)C=C1CC[C@@H]1[C@@H]2[C@@H](O)C[C@@]2(C)[C@H]1CC[C@]2(O)C(=O)CO`: the Potency result in test [1], in test [2] and in test [4] was “inactive” in each case. The activity (max response) in test [3] was 8.55% (inactive) and 7.07% (inactive).

With `Oc1c(Cl)cc(Cl)c(Cl)c1Cc1c(O)c(Cl)cc(Cl)c1Cl`, the Potency in test [1] was 8.41 µM (active); in test [2], 5.96 µM (active); in test [3], 1.84 µM (active); in test [4], 2.06 µM (active).

`CN1CCCN(C(=O)c2cccc(-c3ccc(/C=C4/C(=O)Nc5ccc(Cl)cc54)o3)c2)CC1`: the Potency in test [1] is 0.417 µM (active); in test [2] it was 0.662 µM (active); in test [3], 25.1 µM (active); in test [4] it was 4.47 µM (active).

As to `Cc1c(C)c2c(c(C)c1OC(=O)CCC(=O)OCCO)CC[C@@](C)(CCC[C@H](C)CCC[C@H](C)CCCC(C)C)O2`, the Potency entry in test [1] and in test [2] was “inactive” each time. Moreover, the Potency in test [3] was 18.4 µM (active); in test [4] it was 13 µM (active).

Regarding `N=C1CCCN1Cc1[nH]c(=O)[nH]c(=O)c1Cl`, the Potency entry in test [1], in test [2] and in test [4] was “inactive” throughout. For the same compound, in test [3], the activity (max response) is -17.6% (inactive).

With `Cc1cc(O)cc2c1[C@]1(C)CC[C@H]3C(C)(C)CCC[C@]3(C)[C@H]1C2`, in test [1], the viability (% of control) was 65.3% [at 4.97 µM] (inactive). Also, the viability, % of control in test [2] was 59.2% [at 4.97 µM] (inactive). Further, the activity (max response) in test [3] is -14% (inactive). The activity change, negative = viability loss in test [4] is -10.2% [at 3.81 µM] (inactive).

For `COc1ccc(-c2cc(=O)c3c(O)cc(O[C@@H]4O[C@H](CO[C@@H]5O[C@@H](C)[C@H](O)[C@@H](O)[C@H]5O)[C@@H](O)[C@H](O)[C@H]4O)cc3o2)cc1O`, the Potency entry in test [1], in test [2] and in test [4] was “inactive” in each case. Further, in test [3], the activity (max response) was -2.14% (inactive) and 4.75% (inactive).

In the case of `OCCn1cc(-c2ccc3c(c2)CC/C3=N\O)c(-c2ccncc2)n1`, the Potency in test [1] is 16.4 µM (active); in test [2] it was 18.6 µM (active). In test [3], the activity (max response) was -9.16% (inactive). Besides, in test [4], the Potency entry is “inactive”.

For the compound `CN(C)C/C=C/C(=O)Nc1cc2c(Nc3ccc(F)c(Cl)c3)ncnc2cc1O[C@H]1CCOC1`, the Potency in test [1] was 1.48 µM (active); in test [2], 1.86 µM (active); in test [3], 0.891 µM (active); in test [4] it was 7.08 µM (active).
